From PubChem BioAssay (NCATS)
Records with an inconclusive call do not appear. Active and inactive are the calls of the source. Unless noted, the call rests on the fitted dose curve; in most records, active means well fitted curve in the direction sought with a large enough effect; inconclusive means small, poorly fitted or top-dose-only effect, or another doubt; inactive means no such curve, though single readings can be large; an effect the other way counts as inactive or inconclusive.

Tests used:
[1] = qHTS Assay for Identifying Gametocytocidal Compounds (AID 743244); further: potency means the concentration at half of the fitted maximal effect;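 on max response: on the % scale 0 is the no-effect control and ±100 the full control effect; actives lower the fluorescent signal which means gametocytes are killed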; conditions: P. falciparum 3D7 stage III-V gametocytes, alamarBlue, 72 h; max response: stronger effect = lower value
In short: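 Fluorescence at Ex 525/Em 598 nm, recorded 24 h after alamarBlue addition, reports residual metabolic activity of 3D7 gametocytes (stages III–V) following 72 h compound exposure at 37 °C, 5% CO2.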

[2] = qHTS assay for cell viability of the p53RE-bla HCT-116 cell line (AID 743292); further: on the % scale 0 is the no-effect control and ±100 the full control effect; nearly all actives have a fitted effect of over 55% in size
In short: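 CellSensor p53RE-bla HCT-116 cells, 4,000/well, preincubated 5 h at 37 C, then exposed to compounds in DMSO for 16 h at 37 C. Viability read as CellTiter-Glo luminescence (intracellular ATP) after 30 min at room temperature.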

[3] = qHTS assay to identify small molecule inhibitors of chordoma cells - UCH-1 (AID 1259355); further: on the % scale 0 is the no-effect control and ±100 the full control effect; nearly all actives have a fitted effect of over 55% in size
In short: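 Cells (800/well) were seeded and left overnight at 37 C, 5% CO2, then treated with drugs at 15 concentrations plus a combination mix of auranofin, camptothecin, doxorubicin, rubitecan and topotecan. Viability after 48hr was read by CellTiter-Glo luminescence.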

[4] = qHTS assay to identify small molecule inhibitors of chordoma cells - UCH-2 (AID 1259356); further: on the % scale 0 is the no-effect control and ±100 the full control effect
[5] = P-glycoprotein substrates identified in KB-8-5-11 adenocarcinoma cell line, qHTS therapeutic library screen (AID 1346987); conditions: outcome: dose series up to 44.5 µM unless noted; further: on the % scale 0 is the no-effect control and ±100 the full control effect; nearly all actives have a fitted effect of over 65% in size
In short: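 Steps: plate 500 KB-8-5-11 cells/well in DMEM + 10% FCS (colchicine removed); pin compounds in dose-response; incubate 72 h, 37 degree C, 5% CO2; add CellTiter-Glo, 5 min; read luminescence.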

[6] = qHTS profiling for inhibitors of Plasmodium falciparum (3D7) proliferation (AID 743322; call rule not given here;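 further: infected erythrocytes exposed to compound for 72 h before lysis; 100% = DMSO vehicle wells and 0% = 0.29 µM artemisinin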); conditions: P. falciparum 3D7 proliferation; at 28.7 µM (top of the series) unless noted
In short: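 Erythrocytes infected with P. falciparum (0.3% parasitemia, 2.5% hematocrit) incubated with compounds 72 h at 37 C, 5% CO2. Lysis with saponin/Triton buffer containing SYBR Green I, overnight at room temperature in the dark; DNA fluorescence (485/535 nm) normalised to 0.29 uM artemisinin and DMSO.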

[7] = qHTS profiling for inhibitors of Plasmodium falciparum (DD2) proliferation (AID 743323; call rule not given here); conditions: lower = more inhibition; at 28.7 µM (top of the series) unless noted
In short: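 Parasite DNA quantified by SYBR Green fluorescence (ex 485, em 535 nm) after saponin/Triton lysis and overnight dark incubation. Cultures: 0.3% parasitemia, 2.5% hematocrit, 72 h, 37 C; data scaled between DMSO and 0.29 uM artemisinin.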

[8] = qHTS profiling for inhibitors of Plasmodium falciparum (HB3) proliferation (AID 743324); conditions: Plasmodium falciparum HB3 blood-stage proliferation; at 28.7 µM (top of the series) unless noted;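 further: 100% = DMSO vehicle wells and 0% = artemisinin-treated control wells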
In short: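 P. falciparum HB3 grown in erythrocytes (0.3% parasitemia, 2.5% hematocrit final) with compound for 72 h at 37 C, 5% CO2. Parasite DNA detected by SYBR Green after saponin/triton lysis overnight; normalized to 0.29 uM artemisinin and DMSO.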

[O-][N+](=Nc1ccccc1)c1ccccc1
inactive: max response [1] 18.6% | outcome [2] | Potency [3] | Potency [4] | Potency [5]

C=CC(C)(O)CC/C=C(\C)CCC=C(C)C (stereo unspecified)
inactive: max response [1] -0.0803% | outcome [2] | Potency [3] | Potency [4] | Potency [5]

CCN(CC)C(=S)S
inactive: Potency [3] | Potency [4] | Potency [5]
84.6%: remaining proliferation (% of control), lower = more inhibition [8]
82.5%: activity, percent of control [7]
active: Potency [1] 6.31 µM
87.7%: remaining parasite growth % (stronger effect = lower value) [6]

CC(C)[C@@H]1CC[C@@H](C)C[C@H]1O
inactive: max response [1] 20.4% | outcome [2] | Potency [3] | Potency [4] | Potency [5]

Nc1nccs1
inactive: max response [1] 1.76% | outcome [2] | Potency [3] | Potency [4] | Potency [5]

CCOC(=S)SSC(=S)OCC
inactive: max response [1] 0.863% | Potency [3] | Potency [4] | Potency [5]

OC[C@H]1O[C@@H]2O[C@H]3[C@H](O)[C@@H](O)[C@@H](O[C@H]4[C@H](O)[C@@H](O)[C@@H](O[C@H]5[C@H](O)[C@@H](O)[C@@H](O[C@H]6[C@H](O)[C@@H](O)[C@@H](O[C@H]7[C@H](O)[C@@H](O)[C@@H](O[C@H]1[C@H](O)[C@H]2O)O[C@@H]7CO)O[C@@H]6CO)O[C@@H]5CO)O[C@@H]4CO)O[C@@H]3CO
inactive: max response [1] -7.1% | outcome [2] | Potency [3] | Potency [4] | Potency [5]

OCc1ccccc1
inactive: max response [1] 0.478% | outcome [2] | Potency [3] | Potency [4] | Potency [5]

CO[C@@H]1[C@H](OC(=O)/C=C/C=C/C=C/C=C/C(=O)O)CC[C@]2(CO2)[C@H]1[C@@]1(C)O[C@@H]1CC=C(C)C
inactive: max response [1] -5.74% | outcome [2] | Potency [3] | Potency [4] | Potency [5]
